Bioassay records from PubChem BioAssay.
A selection: hits, their analogues and other compounds. The true share with any hit is near 8%.
SARS PLP yeast: blocks SARS-CoV papain-like protease in a yeast assay | Potency, µM (series often up to 32.9 µM), hits mostly activators | S. cerevisiae expressing SARS-CoV PLpro, growth rescue | hit rate 0.19% among 330,000; calls by dose curve; note: nearly all actives have a fitted effect of over 55% in size
HCMV inh: human cytomegalovirus inhibition; HFF cells, HCMV-luciferase reporter, 72 h; stronger effect = lower value; activity change, negative = inhibition, % at 57.5 µM; hit rate 4.5% among 410,000; AID 1259415; in the data active = activity change below about -60%; inconclusive = no clear call, values can overlap the other calls; inactive = above about -39%
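Two-dose cell screen: HFF monolayers treated with compounds and infected with luciferase-expressing HCMV at 1 PFU/cell, 72 h at 37C, then lysed for luciferase measurement.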
FMDV inh: foot and mouth disease virus antiviral activity; FMDV antiviral cell-based qHTS; Potency, µM (doses to about 57.9 µM), usual class: inhibitors; hit rate 1.2% among 410,000; AID 1159524; calls by dose curve; tested in HEK293T cells; note: read-out not given here; nearly all actives have a fitted effect of over 45% in size
HCV inh: HCV inhibition. Huh7.5.1 HCVcc-Cre infection, luciferase reporter, 44 h. Potency, µM (top dose mostly 41.8 µM), most hits filed as inhibitors. hit rate 3.4% among 340,000. AID 651820; active = well fitted inhibition curve with a large enough effect; inconclusive = small, poorly fitted or top-dose-only effect, or another doubt; inactive = no such curve, though single readings can be large or run the other way
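Reporter virus HCVcc-Cre (~0.5 moi) infects cells exposed to compound; seeding density 1,000 cells/well with 4 h settling beforehand. Luminescence, 15 sec read, taken 44 h post-infection following a 15 min RT substrate incubation.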
MARV entry inh: Marburg virus entry inhibition | Potency, µM (titrated, usually from 37.8 µM), hits mostly inhibitors | Marburg virus pseudotyped entry inhibition, cell reporter | hit rate 1.8% among 300,000; calls by dose curve; tested in HEK293 cells
Lassa entry inh: inhibitors of Lassa virus binding or cell entry; Lassa virus pseudotype entry inhibition, cell reporter; Potency, µM (top dose mostly 37.9 µM), hits mostly inhibitors; hit rate 1.2% among 300,000; AID 540256; calls by dose curve; tested in HEK293 cells; note: nearly all actives have a fitted effect of over 50% in size
A number is an active result; 0 = inactive; ? = inconclusive; - = no result given; ! = not active in a repeat.

SMILES	SARS PLP yeast	HCMV inh	FMDV inh	HCV inh	MARV entry inh	Lassa entry inh
Cc1ccc(S(=O)(=O)CCC(=O)Nc2nc(-c3ccccn3)cs2)cc1	0	?	?	13µM	-	-
CCOc1cc2c(cc1OCC)C(c1c(F)cccc1Cl)CC(=O)N2 (centres undefined)	-	0	0	-	0	0
CCC(C)n1c(=O)c2sccc2n2c(CCCC(=O)N3CCN(c4ccccc4)CC3)nnc12 (centres undefined)	-	?	0	-	-	0
COc1cc(/C=C2\SC(=S)N(CC(=O)Nc3cccnc3)C2=O)cc(OC)c1OC	0	0	?	0	0	0
Nc1ncnc2c1ccn2[C@H]1CN(Cc2ccc3c(c2)OCO3)C[C@@H](COC(=O)c2ccccc2)O1	-	0	0	-	-	-
Cc1cc(CNCc2cn(C)nc2-c2ccc(Oc3ccccc3)cc2)on1	0	-68	?	?	0	?
O=[N+]([O-])c1cccc(S(=O)(=O)NCc2ccncc2)c1	0	?	?	13µM	0	0
O=C(O)CCC(=O)Nc1ccc(C(=O)OC2CCCCC2)cc1	0	0	-	0	0	0
COc1cc(C(C[N+](=O)[O-])c2c(N)n(C)c(=O)n(C)c2=O)ccc1O (centres undefined)	0	-70.7	17.8µM	?	?	?
Cn1cc([N+](=O)[O-])c(C(=O)Nc2nccs2)n1	0	-96	0	?	-	-
CC1=C(C(=O)N(C)C)CC(CC(=O)NCCN2CCOCC2)C(=O)N1Cc1ccc(F)cc1 (centres undefined)	-	0	0	-	-	-
CCOC(=O)c1cnc(-n2nc(C)cc2C)nc1NNc1cc(-c2ccccc2)nc(C)n1	0	-	-	0	0	0
O=C1CC(c2ccccc2)CC(O)=C1C=NCc1ccccc1Cl (centres undefined)	0	-81.1	-	0	?	0
O=C(NOC(=O)c1ccccc1F)c1ccc(OC(F)F)cc1	0	0	0	0	?	0
O=C(c1ccccc1)c1ccc(N2CCN(C(=O)c3cccc(F)c3F)CC2)c(F)c1	6.31µM	0	0	12.6µM	-	-
Cc1cc(C)c(C)c(S(=O)(=O)N2CCC(C(=O)N3CCN(c4ccc(F)cc4)CC3)CC2)c1C	-	0	0	?	?	0
Cc1ccc(S(=O)(=O)N2CCC(=O)N(C(COCc3cccc(C)c3)Cc3ccccc3)CC2)cc1 (centres undefined)	0	0	0	?	?	15µM
CC(=O)N1CCCc2ccc(NC(=O)c3ccc(C(F)(F)F)cc3)cc21	-	-71	?	-	-	0
Nc1ncnc2c1ncn2[C@@H]1O[C@H](CNCc2ccc(-c3cc(C(F)(F)F)ccc3Cl)o2)[C@@H](O)[C@H]1O	0	0	0	35µM	-	-
COC(=O)c1c(NC(=O)CSc2ncnc3c2cnn3-c2ccccc2Cl)sc2c1CCCC2	0	-85	0	?	?	5.8µM
CC(C)(C)c1nc(SCC(=O)N2CC(=O)Nc3ccccc32)c2ccccc2n1	0	0	0	0	0	0
Cc1ccc(CCNC(=O)Cn2ncc3c(=O)oc4ccccc4c32)cc1	-	0	0	-	0	0
Cc1ccc(NC(=O)CNCc2ccccc2)c(Br)c1	0	0	0	0	0	-
CCCCCCCCCCCCCCCC[N+](C)(C)CCN(Cc1ccc(OC)cc1)c1ncccn1	-	-	28µM	2.8µM	-	-
Cc1nc(N)nc(N)c1/C=C/C(C)(C)c1ccc(Cl)cc1	0	-109.0	?	?	?	?
SMILES	SARS PLP yeast	HCMV inh	FMDV inh	HCV inh	MARV entry inh	Lassa entry inh
CCCCn1nnnc1C1(C)CCC(=O)N1Cc1cccc(F)c1 (centres undefined)	-	0	0	-	-	-
CN(c1cccnc1)c1ncnc2[nH]ncc12	0	0	0	0	0	0
Cc1c(-c2cccc(Cl)c2)nc2ccccc2c1C(=O)OC/C(O)=C(\C#N)c1nc2ccccc2[nH]1	0	-81.8	0	8.91µM	?	0
CC(C)(C)NC(=O)CSc1nc2ccc(NC(=O)CSc3nnc(N)s3)cc2s1	0	0	28µM	13µM	?	0
CCc1cc2c(=O)c(-c3ccc4c(c3)OCCO4)coc2cc1OC(=O)c1ccco1	0	0	0	10µM!	?	?
COc1ccc(-n2ccn(Cc3ccccc3Cl)c(=O)c2=O)cc1OC	-	0	0	-	-	0
COc1cccc(C(=O)Nc2ccc(S(=O)(=O)NCc3ccco3)cc2)c1	0	0	0	25µM	0	0
COc1ccccc1N1CCN(C(=O)C2CCCN(S(=O)(=O)c3ccc(C)cc3)C2)CC1 (centres undefined)	0	0	?	?	-	-
OC(COCc1ccc(Cl)cc1)CN1CCCCC1 (centres undefined)	0	0	0	0	-	-
COc1ccc(NS(=O)(=O)c2cc(NC(=O)c3ccncc3)ccc2N2CCOCC2)cc1	0	0	0	0	0	0
Cc1ccccc1N1C(=O)CC1(C#N)c1ccc(OCc2ccccc2)cc1 (centres undefined)	0	-85	0	0	?	10µM
CC(=O)Nc1ccc(Nc2nc3ccc(C)cc3n3nnnc23)cc1	-	0	0	-	-	?
COC(=O)c1sccc1NC(=O)Nc1ccc(C)c(C)c1	0	0	0	0	-	-
CCC(=O)c1ccc2c(c1)N(CCCN(C)C)c1ccccc1S2	-	0	0	?	21µM	?
COc1ccc(NC(=O)NCCn2nnc3cc(S(=O)(=O)N(C)C)ccc32)cc1	-	0	0	-	-	0
Nc1nc(SCCO)[nH]c(=O)c1NC(=O)c1ccc(Br)o1	0	0	0	0	0	0
CC12CCC(C(=O)NCc3ccccc3)(OC1=O)C2(C)C (centres undefined)	0	0	0	0	?	0
CCN(CC)CCN(C)C(c1cc2ccccc2o1)c1nnnn1C(C)(C)C (centres undefined)	-	0	0	-	-	-
CCOC(=O)N/N=C1\C[C@@H](O)[C@@H](O)[C@@H]2[C@@H]3C(=O)N(C[C@@H]4CCCO4)C(=O)[C@@H]3CC[C@@H]12	-	-	-	-	0	-
COc1cc2c(cc1OC)CN(C(=O)c1cc(C3CC3)nn1-c1ccccc1)CC2	0	0	?	?	-	-
O=C(Nc1cccc(F)c1)C1CCN(c2nnnn2-c2ccccc2)CC1	0	0	18µM	0	0	?
Cc1ccc(-n2nnnc2SCC(=O)NCCc2ccccc2)cc1C	-	0	0	-	0	0
COCC(C)n1c(C)cc(C(=O)COC(=O)c2cccn2C)c1C (centres undefined)	0	-76	?	?	-	-
CCOC(=O)C1(CCCc2ccccc2)CCN(Cc2cn(CC)nc2C)CC1	0	?	?	11µM	8.9µM	?
CCOC(=O)C1=CNS(=O)(=O)NC1c1ccc(C(F)(F)F)cc1 (centres undefined)	0	0	0	0	-	-
SMILES	SARS PLP yeast	HCMV inh	FMDV inh	HCV inh	MARV entry inh	Lassa entry inh
CCOC(=O)c1c(NC(=O)CSc2nnc(-c3ccc(Cl)cc3)o2)sc2c1CCC2	-	0	0	0	0	0
COc1ccc(Cl)cc1NC(=O)CN(C)C(=O)CCSc1ccc(C)cc1	0	?	0	?	-	-
CC(C)(C)c1ccc(-c2nnc(SCC(=O)Nc3sc4c(c3C#N)CCCC4)o2)cc1	0	-102	0	0	?	?
CCC[C@H]1[C@@H](NS(=O)(=O)c2ccc(-c3ccccc3)cc2)CC[C@@]23CCCN2C(=O)CCC[C@@H]13	-	0	-	-	-	-
Cc1nn(Cc2ccc(Cl)cc2Cl)c(C)c1NC(=O)Cn1nc([N+](=O)[O-])c(Cl)c1C	-	0	?	?	?	0
CC(=O)n1cc(N(C(=O)CCl)c2ccc(Cl)cc2)c2ccccc21	0	-	11µM	3.5µM	-	-
Cc1ccccc1C(=O)N1CCN(c2ccc(NC(=O)c3ccc([N+](=O)[O-])o3)cc2)CC1	0	-98	?	?	?	0
Cc1ccc(NC(=O)c2ccc3c(O)c(S(=O)(=O)c4ccc(Cl)cc4)c(=O)[nH]c3c2)cc1	-	0	0	-	-	0
